These results are taken from PMC11006913.

Common to all, as to test: PBM; 200 nM protein, PBS
Holding throughout (conditions): dsDNA, one strand shown

The target of assay [1] is T1, NKX2-4 (Homo sapiens, UniProt Q9H2Z4 175-261, P217L).
T1 sequence: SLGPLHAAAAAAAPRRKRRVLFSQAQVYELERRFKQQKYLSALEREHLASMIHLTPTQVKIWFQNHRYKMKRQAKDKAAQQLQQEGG

For assay [2], the target named is T2, NKX2-4 (Homo sapiens, UniProt Q9H2Z4 175-261, T231S).
T2 sequence: T1 sequence with L43P, T57S

The target of assay [3] is T3, NKX2-4 (Homo sapiens, UniProt Q9H2Z4 175-261).
T3 sequence: T1 sequence with L43P

Assay [4] has as its target T4, NKX2-4 (Homo sapiens, UniProt Q9H2Z4 175-261, R246Q).
T4 sequence: T1 sequence with L43P, R72Q

For assay [5], the target named is T5, VENTX (Homo sapiens, UniProt O95231 78-163, R121Q).
T5 sequence: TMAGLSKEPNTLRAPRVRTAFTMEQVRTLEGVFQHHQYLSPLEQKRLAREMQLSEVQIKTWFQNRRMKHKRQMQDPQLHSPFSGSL

The target in the next assay is NKX3-2 (Homo sapiens, UniProt P78367 192-278, P234S).
Assay [6] deals with HOXB9 (Homo sapiens, UniProt P17482 171-250, T197M).
The target in assay [7] is T6, VENTX (Homo sapiens, UniProt O95231 78-163).
T6 sequence: T5 sequence with Q44R

Assay [8] addresses HOXA7 (Homo sapiens, UniProt P31268 116-202).
The target in assay [9] is T7, VENTX (Homo sapiens, UniProt O95231 78-163, Y115F).
T7 sequence: T5 sequence with Y38F, Q44R

Assay [10] addresses HOXB9 (Homo sapiens, UniProt P17482 171-250).
Assay [11] deals with MSX2 (Homo sapiens, UniProt P35548 130-214, R199I).
The target in assay [12] is MSX2 (Homo sapiens, UniProt P35548 130-214).
The target in assay [13] is PROP1 (Homo sapiens, UniProt O75360 56-141).
The target in assay [14] is PROP1 (Homo sapiens, UniProt O75360 56-141, R99H).
The target of assay [15] is HOXB9 (Homo sapiens, UniProt P17482 171-250, R186Q).
Assay [16] concerns the target PROP1 (Homo sapiens, UniProt O75360 56-141, F88S).
The target in assay [17] is MSX2 (Homo sapiens, UniProt P35548 130-214, F161Y).
In assay [18] the target is HOXA7 (Homo sapiens, UniProt P31268 116-202, W177C).
Assay [19] concerns the target HOXC9 (Homo sapiens, UniProt P31274 178-260, K195R).
Assay [20] concerns the target HOXC10 (Homo sapiens, UniProt Q9NYD6 254-340).
The target in assay [21] is HOXB6 (Homo sapiens, UniProt P17509 132-218, K202E).
For assay [22], the target named is HOXC9 (Homo sapiens, UniProt P31274 178-260).
Assay [23] has as its target HOXC9 (Homo sapiens, UniProt P31274 178-260, R193K).
The target in assay [24] is HOXC10 (Homo sapiens, UniProt Q9NYD6 254-340, K271E).
Assay [25] has as its target HOXC9 (Homo sapiens, UniProt P31274 178-260, R222W).
The target in assay [26] is HOXB6 (Homo sapiens, UniProt P17509 132-218).
Assay [27] deals with T8, PAX4 (Homo sapiens, UniProt O43316 9-242, R200K).
T8 sequence: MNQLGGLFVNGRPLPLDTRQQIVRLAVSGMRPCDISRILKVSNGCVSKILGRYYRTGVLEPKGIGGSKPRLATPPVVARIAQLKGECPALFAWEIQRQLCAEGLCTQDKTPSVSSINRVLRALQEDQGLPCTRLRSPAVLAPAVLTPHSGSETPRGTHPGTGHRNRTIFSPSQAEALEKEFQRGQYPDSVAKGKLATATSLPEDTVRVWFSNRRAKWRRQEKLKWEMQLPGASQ

Assay [28] deals with T9, PAX4 (Homo sapiens, UniProt O43316 9-242, R227W).
T9 sequence: T8 sequence with K192R, R219W

Changes are numbered by the printed parent chain.

HOXB9 (Homo sapiens, UniProt P17482 171-250, T197M), sequence (P17482 171-250 T197M): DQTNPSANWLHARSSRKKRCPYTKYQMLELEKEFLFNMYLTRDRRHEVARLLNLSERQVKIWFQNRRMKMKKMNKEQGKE
HOXC9 (Homo sapiens, UniProt P31274 178-260), sequence (P31274 178-260): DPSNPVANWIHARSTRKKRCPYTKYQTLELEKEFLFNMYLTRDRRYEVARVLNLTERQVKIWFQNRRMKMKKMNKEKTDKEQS
HOXA7 (Homo sapiens, UniProt P31268 116-202), sequence (P31268 116-202): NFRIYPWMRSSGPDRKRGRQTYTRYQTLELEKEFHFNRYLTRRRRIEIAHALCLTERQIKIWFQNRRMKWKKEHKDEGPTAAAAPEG
HOXB9 (Homo sapiens, UniProt P17482 171-250), sequence (P17482 171-250): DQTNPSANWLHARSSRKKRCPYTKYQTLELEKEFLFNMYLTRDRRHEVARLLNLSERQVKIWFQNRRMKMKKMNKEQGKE
HOXC9 (Homo sapiens, UniProt P31274 178-260, R193K), sequence (P31274 178-260 R193K): as the sequence (P31274 178-260) above, with R16K counted along it
HOXA7 (Homo sapiens, UniProt P31268 116-202, W177C), sequence (P31268 116-202 W177C): as the sequence (P31268 116-202) above, with W62C counted along it
HOXB9 (Homo sapiens, UniProt P17482 171-250, R186Q), sequence (P17482 171-250 R186Q): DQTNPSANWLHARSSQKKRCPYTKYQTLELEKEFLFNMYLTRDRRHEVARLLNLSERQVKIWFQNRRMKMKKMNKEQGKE
HOXC9 (Homo sapiens, UniProt P31274 178-260, K195R), sequence (P31274 178-260 K195R): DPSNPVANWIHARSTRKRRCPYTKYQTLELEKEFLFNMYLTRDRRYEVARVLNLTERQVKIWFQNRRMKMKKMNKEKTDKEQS
MSX2 (Homo sapiens, UniProt P35548 130-214, R199I), sequence (P35548 130-214 R199I): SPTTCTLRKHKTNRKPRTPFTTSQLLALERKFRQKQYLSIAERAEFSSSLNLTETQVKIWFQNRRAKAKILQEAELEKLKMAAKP
NKX3-2, sequence (P78367 192-278 P234S): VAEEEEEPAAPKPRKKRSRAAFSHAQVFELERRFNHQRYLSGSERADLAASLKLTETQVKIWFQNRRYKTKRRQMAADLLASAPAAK
MSX2 (Homo sapiens, UniProt P35548 130-214, F161Y), sequence (P35548 130-214 F161Y): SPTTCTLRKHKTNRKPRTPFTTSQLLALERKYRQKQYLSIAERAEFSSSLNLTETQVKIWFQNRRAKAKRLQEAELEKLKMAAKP
PROP1 (Homo sapiens, UniProt O75360 56-141), sequence (O75360 56-141): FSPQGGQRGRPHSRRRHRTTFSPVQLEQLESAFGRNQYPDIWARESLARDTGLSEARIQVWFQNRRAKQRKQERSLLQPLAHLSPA
HOXC10 (Homo sapiens, UniProt Q9NYD6 254-340), sequence (Q9NYD6 254-340): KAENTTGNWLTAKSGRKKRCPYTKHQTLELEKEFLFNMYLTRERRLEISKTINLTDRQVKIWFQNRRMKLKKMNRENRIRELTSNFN
HOXB6 (Homo sapiens, UniProt P17509 132-218), sequence (P17509 132-218): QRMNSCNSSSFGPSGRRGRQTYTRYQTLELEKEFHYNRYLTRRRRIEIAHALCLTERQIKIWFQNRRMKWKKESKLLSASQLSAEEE
HOXB6 (Homo sapiens, UniProt P17509 132-218, K202E), sequence (P17509 132-218 K202E): as the sequence (P17509 132-218) above, with K71E counted along it
HOXC10 (Homo sapiens, UniProt Q9NYD6 254-340, K271E), sequence (Q9NYD6 254-340 K271E): as the sequence (Q9NYD6 254-340) above, with K18E counted along it
MSX2 (Homo sapiens, UniProt P35548 130-214), sequence (P35548 130-214): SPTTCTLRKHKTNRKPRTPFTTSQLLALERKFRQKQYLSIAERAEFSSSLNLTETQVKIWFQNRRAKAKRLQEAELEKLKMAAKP
PROP1 (Homo sapiens, UniProt O75360 56-141, F88S), sequence (O75360 56-141 F88S): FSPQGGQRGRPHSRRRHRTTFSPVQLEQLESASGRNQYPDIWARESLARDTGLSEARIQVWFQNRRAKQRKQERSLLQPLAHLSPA
PROP1 (Homo sapiens, UniProt O75360 56-141, R99H), sequence (O75360 56-141 R99H): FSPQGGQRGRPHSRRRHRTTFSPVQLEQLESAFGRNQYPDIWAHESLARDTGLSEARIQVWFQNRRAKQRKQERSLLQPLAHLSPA
HOXC9 (Homo sapiens, UniProt P31274 178-260, R222W), sequence (P31274 178-260 R222W): as the sequence (P31274 178-260) above, with R45W counted along it

Turning to GAGTACTC, the binding signal in the assay with NKX2-4 [1] was 12.4 upbm affinity estimate (log intensity, higher = more binding, comparable within an allelic series); with NKX2-4 [2], 12.8 upbm affinity estimate (log intensity, higher = more binding, comparable within an allelic series); with NKX2-4 [3], 12.3 upbm affinity estimate (log intensity, higher = more binding, comparable within an allelic series); in the assay with NKX2-4 [4], 12.9 upbm affinity estimate (log intensity, higher = more binding, comparable within an allelic series).
As to CGATTACC, the binding signal in the assay with VENTX [5] was 10.2 upbm affinity estimate (log intensity, higher = more binding, comparable within an allelic series).
Consider CAGGCATG, for which the binding signal was 9.76 upbm affinity estimate (log intensity, higher = more binding, comparable within an allelic series) with NKX2-4 [1]; 9.76 upbm affinity estimate (log intensity, higher = more binding, comparable within an allelic series) in the assay with NKX2-4 [2]; 9.66 upbm affinity estimate (log intensity, higher = more binding, comparable within an allelic series) with NKX2-4 [3]; 9.82 upbm affinity estimate (log intensity, higher = more binding, comparable within an allelic series) with NKX2-4 [4].
Turning to ACGCCGCA, the binding signal with NKX2-4 [1] was 9.67 upbm affinity estimate (log intensity, higher = more binding, comparable within an allelic series); with NKX2-4 [2], 9.65 upbm affinity estimate (log intensity, higher = more binding, comparable within an allelic series); with NKX2-4 [3], 9.64 upbm affinity estimate (log intensity, higher = more binding, comparable within an allelic series); with NKX2-4 [4] it was 9.74 upbm affinity estimate (log intensity, higher = more binding, comparable within an allelic series).
For AGTATCTC, the binding signal in the assay with NKX2-4 [1] was 11.5 upbm affinity estimate (log intensity, higher = more binding, comparable within an allelic series); in the assay with NKX2-4 [3], 11.4 upbm affinity estimate (log intensity, higher = more binding, comparable within an allelic series); with NKX2-4 [4], 11.6 upbm affinity estimate (log intensity, higher = more binding, comparable within an allelic series).
Regarding CTAATGGA, in the assay with VENTX [5], the binding signal is 11.7 upbm affinity estimate (log intensity, higher = more binding, comparable within an allelic series).
In the case of ATCCACTC, the binding signal in the assay with NKX2-4 [1] is 12.4 upbm affinity estimate (log intensity, higher = more binding, comparable within an allelic series); with NKX3-2, 12.5 upbm affinity estimate (log intensity, higher = more binding, comparable within an allelic series).
With CCCGGACG, the binding signal in the assay with VENTX [5] was 7.96 upbm affinity estimate (log intensity, higher = more binding, comparable within an allelic series); with HOXB9 [6], 8.39 upbm affinity estimate (log intensity, higher = more binding, comparable within an allelic series); with VENTX [7] it was 7.88 upbm affinity estimate (log intensity, higher = more binding, comparable within an allelic series); in the assay with HOXA7 [8] it was 8.42 upbm affinity estimate (log intensity, higher = more binding, comparable within an allelic series); in the assay with VENTX [9] it was 8.04 upbm affinity estimate (log intensity, higher = more binding, comparable within an allelic series); with HOXB9 [10] it was 8.49 upbm affinity estimate (log intensity, higher = more binding, comparable within an allelic series). Moreover, the binding signal with MSX2 [11] is 9.41 upbm affinity estimate (log intensity, higher = more binding, comparable within an allelic series); in the assay with MSX2 [12], 9.27 upbm affinity estimate (log intensity, higher = more binding, comparable within an allelic series); with PROP1 [13], 6.37 upbm affinity estimate (log intensity, higher = more binding, comparable within an allelic series); with PROP1 [14], 6.67 upbm affinity estimate (log intensity, higher = more binding, comparable within an allelic series); with HOXB9 [15] it was 8.54 upbm affinity estimate (log intensity, higher = more binding, comparable within an allelic series); with PROP1 [16], 6.37 upbm affinity estimate (log intensity, higher = more binding, comparable within an allelic series). Also, the binding signal with MSX2 [17] was 9.4 upbm affinity estimate (log intensity, higher = more binding, comparable within an allelic series); with HOXA7 [18], 8.37 upbm affinity estimate (log intensity, higher = more binding, comparable within an allelic series).
Regarding GCCATTAA, the binding signal with VENTX [5] is 11.8 upbm affinity estimate (log intensity, higher = more binding, comparable within an allelic series); with HOXB9 [6] it was 10.1 upbm affinity estimate (log intensity, higher = more binding, comparable within an allelic series); in the assay with HOXC9 [19], 12.9 upbm affinity estimate (log intensity, higher = more binding, comparable within an allelic series); with VENTX [7], 12.3 upbm affinity estimate (log intensity, higher = more binding, comparable within an allelic series); with HOXA7 [8], 11.9 upbm affinity estimate (log intensity, higher = more binding, comparable within an allelic series); in the assay with HOXC10 [20], 12.3 upbm affinity estimate (log intensity, higher = more binding, comparable within an allelic series). Moreover, the binding signal with VENTX [9] was 11.6 upbm affinity estimate (log intensity, higher = more binding, comparable within an allelic series); with HOXB6 [21], 10 upbm affinity estimate (log intensity, higher = more binding, comparable within an allelic series); in the assay with HOXB9 [10] it was 12.2 upbm affinity estimate (log intensity, higher = more binding, comparable within an allelic series); in the assay with HOXC9 [22], 13 upbm affinity estimate (log intensity, higher = more binding, comparable within an allelic series); with HOXC9 [23] it was 12.8 upbm affinity estimate (log intensity, higher = more binding, comparable within an allelic series); with HOXC10 [24], 12.2 upbm affinity estimate (log intensity, higher = more binding, comparable within an allelic series). For the same sequence, the binding signal with HOXB9 [15] was 12 upbm affinity estimate (log intensity, higher = more binding, comparable within an allelic series); with HOXC9 [25], 10.9 upbm affinity estimate (log intensity, higher = more binding, comparable within an allelic series); in the assay with HOXA7 [18], 8.78 upbm affinity estimate (log intensity, higher = more binding, comparable within an allelic series); in the assay with HOXB6 [26], 12.2 upbm affinity estimate (log intensity, higher = more binding, comparable within an allelic series).
With ACGCATTA, the binding signal was 10.4 upbm affinity estimate (log intensity, higher = more binding, comparable within an allelic series) with VENTX [5]; 11.2 upbm affinity estimate (log intensity, higher = more binding, comparable within an allelic series) in the assay with HOXC9 [19]; 11.6 upbm affinity estimate (log intensity, higher = more binding, comparable within an allelic series) with PAX4 [27]; 11.2 upbm affinity estimate (log intensity, higher = more binding, comparable within an allelic series) in the assay with HOXC9 [22]; 11.2 upbm affinity estimate (log intensity, higher = more binding, comparable within an allelic series) in the assay with HOXC9 [23]; 10.9 upbm affinity estimate (log intensity, higher = more binding, comparable within an allelic series) with PAX4 [28].
